This passage reports GFP response, % of DMSO results from PubChem BioAssay.

Each structure is given as a SMILES string. Unmarked numbers belong to inactive results.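 The calls were made as follows: active = GFP response above 150% of the DMSO level; inconclusive = fewer than 70 events counted for a yeast strain; inactive = the rest.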

This assay is described as follows: yeast AGP1-GFP fluorescence change, single-dose – cell-based, flow cytometry, S. cerevisiae, cherry picks, confirmation (AID 2273).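 Also: median GFP channel fluorescence over the whole cell population gate.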 The note with it: S. cerevisiae AGP1-GFP strain, 3 h, at 10 µM. In general terms: Flow cytometry measures light scatter and fluorescence of single cells or particles in a stream.

In the case of `O=c1[nH]c(=O)n([C@H]2C[C@H](O)[C@@H](CO)O2)cc1F`, the GFP response, % of DMSO is 102%.
As for `Nc1nc2c(ncn2COCCO)c(=O)[nH]1`, the GFP response, % of DMSO is 102%.
With `CC(=O)[C@@]1(O)CC[C@H]2[C@@H]3CCC4=CC(=O)CC[C@]4(C)[C@H]3CC[C@@]21C`, the GFP response, % of DMSO is 96.5%.
Take `C[C@]12CCC(=O)C=C1CC[C@@H]1[C@@H]2C(=O)C[C@@]2(C)[C@H]1CC[C@]2(O)C(=O)CO`: the GFP response, % of DMSO was 104%.
Then `CCOC(=O)C(=Cc1ccc(F)cc1)C(=O)OCC`, with 96.7%; and `O=C(O)c1ccc(N/N=C/c2c(F)cccc2Cl)cc1`, with 94%; and `CCCc1[nH]nc2c1C(c1ccc(OC(=O)N3CCOCC3)cc1)C(C#N)=C(N)O2` (configuration not stated), with 102%.
